Only some compounds are listed: those with a hit (about 2.4% of all), similar ones and a draw of the others.
Cruzain inh Det: blocks cruzain activity in presence of Triton detergent. P25779. purified cruzain, Z-FR-AMC fluorescence, 0.01% Triton. Potency, µM, actives largely listed as inhibitors. 200,000 compounds, 0.43% hits; also: nearly all actives have a fitted effect of over 40% in size
Target sequence (P25779 123-467 limits assumed): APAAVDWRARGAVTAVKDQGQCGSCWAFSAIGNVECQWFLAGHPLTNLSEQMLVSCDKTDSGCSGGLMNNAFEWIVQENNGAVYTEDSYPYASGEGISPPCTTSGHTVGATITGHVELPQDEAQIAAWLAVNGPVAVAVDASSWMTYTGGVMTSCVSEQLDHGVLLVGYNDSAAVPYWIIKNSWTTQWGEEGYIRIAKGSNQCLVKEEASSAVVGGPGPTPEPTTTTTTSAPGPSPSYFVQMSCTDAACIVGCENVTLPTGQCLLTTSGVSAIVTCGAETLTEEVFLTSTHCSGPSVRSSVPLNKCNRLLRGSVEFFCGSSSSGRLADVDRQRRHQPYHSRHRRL
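Sodium acetate buffer (100 mM, pH 5.5) containing 5 mM DTT and 0.01% Triton X-100 hosted 1.5 nM cruzain and test compound for 15 min at room temperature. Cleavage of 2 uM Z-FR-AMC was then tracked by fluorescence.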
Cruzain noTriton: blocks cruzain activity in detergent-free assay; Potency, µM, most hits filed as inhibitors; 200,000 compounds, 2.3% hits; purified cruzain, Z-FR-AMC fluorescence, no detergent; P25779; also: nearly all actives have a fitted effect of over 40% in size
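Purified cruzain at 1.5 nM, pre-incubated 15 min with compound at room temperature in 100 mM sodium acetate pH 5.5, 5 mM DTT, 0.00005% Triton X-100. Reaction started with 2 uM Z-FR-AMC; AMC fluorescence increase over 60 s gives rate.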
Of the large screens only hits and unclear results are named; the others gave an inactive call. Calls follow the shape of the dose curve; as a rule, active = well fitted curve in the direction sought with a large enough effect; inconclusive = small, poorly fitted or top-dose-only effect, or another doubt; inactive = no such curve, though single readings can be large; an effect the other way counts as inactive or inconclusive.

Cc1noc(C)c1-c1nc(Nc2ccc(F)cc2)c2ccccc2n1	Cruzain noTriton inconclusive
Cc1ccc(CCNC(=O)c2c3c(nc4ccccc24)C(=O)N(C2CCCCC2)C3)cc1	Cruzain noTriton inconclusive
Cc1cc(C)c(Cn2c(C(O)c3ccccc3)nc3ccccc32)c(C)c1 (stereo not drawn)	Cruzain noTriton inconclusive
Cc1ccc2nc(-c3ccc(Cl)c(NC(=O)COc4cccc(C)c4C)c3)oc2c1	none
CC1=C(C(=O)Nc2ccccc2C)C(c2cccnc2)n2nc(SCc3ccccc3)nc2N1 (stereo not drawn)	none
COc1ccc(OC)c(NC(=O)Nc2cccc(OCc3cc(=O)n4cc(C)ccc4n3)c2)c1	none
O=C(Nc1ccc(N2CCCC2)cc1)c1ccc2ccccc2c1	Cruzain noTriton 15.8µM
CCN(c1ccccc1)S(=O)(=O)c1ccc(NC(=O)c2cc(=O)c3cc(C)ccc3o2)cc1	none
COc1cc(C)c(CC/C(C)=C/C=C/C(C)=O)c(C)c1C	none
Cc1ccc(Cn2c(SCc3ccc(C(=O)N4CCCCC4)cc3)nc3ccncc32)cc1	none
CCCCNC(=O)CC1Nc2ccccc2NC1=O (stereo not drawn)	none
Cc1cccn2c(=O)c3cc(C(=O)NCCc4ccccc4)c(=N)n(CCCn4ccnc4)c3nc12	Cruzain noTriton inconclusive
O=C(c1ccc(Cl)cc1)[C@@H]1[C@@H]2C(=O)N(c3cccc4ccccc34)C(=O)[C@@H]2C2c3ccccc3C=NN21 (stereo partly drawn)	Cruzain noTriton 25.1µM
CC(C)c1ccc(NC(=O)CCn2c(=O)c3cccn3c3ccccc32)cc1	none
COc1cc(OC)c(NC(=O)c2nnn(Cc3ccc(C)cc3)c2N)cc1Cl	none
CCn1ccc2cc(S(=O)(=O)N3CCC(C(=O)NCCOC)CC3)ccc21	none
N#Cc1c(-c2ccccc2)nc2n(-c3ccccc3)nc(C(=O)Nc3ccccc3)n2c1=O	Cruzain noTriton 10µM
COc1cc(/C=N/NC(=O)c2cccc([N+](=O)[O-])c2)ccc1OCc1ccccc1	none
CC(C)CCNC(=O)[C@H](CC(C)C)NC(=O)[C@H]1O[C@@H]1C(=O)O	Cruzain inh Det 0.1µM, Cruzain noTriton 0.1µM
O=c1c(Cl)c(N2CCN(c3ccc(F)cc3)CC2)cnn1-c1nc2ccccc2s1	Cruzain noTriton inconclusive
O=C(Nc1ccc(N2CCCC2)cc1)c1cccc(F)c1	Cruzain noTriton inconclusive
COc1ccc(CNC(=O)Nc2cn(CC(C)C)c(=O)c3ccccc23)cc1	none
O=C(CNc1ccc2c(c1)OCO2)N/N=C\c1cn(Cc2ccc(F)cc2)c2ccccc12	Cruzain noTriton inconclusive
CCOC(=O)c1cc(-c2ccccc2)sc1NC(=O)C(C)(C)C	none
O=C(O)c1ccc(NC(=S)NC(NC(=O)c2ccco2)C(Cl)(Cl)Cl)cc1 (stereo not drawn)	none
COc1ccc(C2=C(C)C(=O)N(Cc3ccc(C(=O)NCc4ccc(C)cc4)cc3)S2(=O)=O)cc1	none
O=C(Nc1ccc(/C=C/c2nc3ccccc3o2)cc1)c1c(F)cccc1F	Cruzain noTriton 10µM
CCCNc1ncnc2c1c(-c1ccccc1)cn2-c1ccccc1	none
O=C(COC(=O)COc1ccc(Cl)cc1)NC1CCCCC1	none
O=C(Nc1ccc2nc(-c3ccccc3)[nH]c2c1)c1cccs1	none
CCN(CCCNC(=O)CN1N=C(c2ccccc2)CCC1=O)c1ccccc1	none
CCOc1ccccc1NC(=O)C1CCN(S(=O)(=O)c2ccc3[nH]c4c(c3c2)CCCCC4)CC1	Cruzain noTriton 12.6µM
Cc1ccc(/C(C#N)=C/c2cccc([N+](=O)[O-])c2)cc1	none
CC(C)c1ccc(NC(=O)c2cc(S(=O)(=O)NCc3ccccc3Cl)ccc2F)cc1	none
O=C(N/N=C/C=C/c1ccccc1)c1ccc(Br)cc1	Cruzain noTriton 20µM
COc1ccccc1NC(=O)C1=C(C)Nc2c(C(=O)Nc3cccc(C)c3)cnn2C1c1ccccc1Cl (stereo not drawn)	Cruzain noTriton 25µM
COc1cccc(-n2c(SCC(=O)Nc3cccc(Cl)c3)nc3c(oc4ccccc43)c2=O)c1	Cruzain noTriton 13µM
Cc1ccccc1C(=O)NC(NC(=S)Nc1ccc(S(N)(=O)=O)cc1)C(Cl)(Cl)Cl (stereo not drawn)	Cruzain inh Det 13µM
Nc1cc(C(=O)O)ccc1Nc1ccccc1	none
CCCCNC(=O)CN1C(=O)c2cccnc2Sc2ccccc21	none
Cc1ccc(S(=O)(=O)CCC(=O)OCC(=O)c2c[nH]c3ccccc23)cc1	Cruzain noTriton 20µM
COc1ccc(C2c3c(-c4ccccc4O)n[nH]c3C(=O)N2CCc2ccccc2)cc1 (stereo not drawn)	Cruzain noTriton 31.6µM
O=C1NCCN1Cc1cccc(Cl)c1	Cruzain noTriton 12.6µM
